Data published in the supplement of paper PMC9399229.
Structures can show the parent of a compound that is named as a salt. In all, about 1,900 compounds were measured (“relative cell viability (CellTiter-Glo), compound plus cabozantinib, relative to the cabozantinib arm (arm median 1.05; reference not stated)”: median about 1.1, lowest 2% from about 0.15 on). The list comes from a sample in which the lowest values are over-represented; it also holds similar structures and randomly drawn compounds.

Test system: Hep3B
Assay: relative cell viability (CellTiter-Glo), compound plus cabozantinib, relative to the cabozantinib arm (arm median 1.05; reference not stated) (fraction); higher = more viable cells (less growth inhibition)
Conditions: cabozantinib 2 µM; 4 days

Q: Which relative cell viability does the source give for `O=C(c1cncc(Br)c1)N1CCC(N2CCCC2)CC1` here?
A: The relative cell viability was 1.16.

Q: For `COc1cc2c(cc1O)CC[C@@H]1[C@@H]2CC[C@]2(C)[C@@H](O)CC[C@@H]12` [2-Methoxyestradiol (2-MeOE2)], which relative cell viability is on record?
A: The relative cell viability was 1.06.

Q: With `CCCCCCCCCCCCCCCCO` [1-Hexadecanol] as the compound, how does the relative cell viability read?
A: Its relative cell viability is 1.14.

Q: `C[C@@H](Nc1cc(F)cc(F)c1)c1cc(C(=O)N(C)C)cc2c(=O)cc(N3CCOCC3)oc12` was tested. Which relative cell viability did it give?
A: The relative cell viability was 0.998.

Q: With `CCN(CC)Cc1ccc2cc(COC(=O)Nc3ccc(C(=O)NO)cc3)ccc2c1` [Givinostat (ITF2357)] as the compound, how does the relative cell viability read?
A: Its relative cell viability is 0.109.

Q: How did the relative cell viability turn out when `COc1ccc(Cn2ccc3ccc(C(=O)NO)cc32)cc1` was run?
A: Its relative cell viability is 0.91.

Q: With `CCN(CC)CCNC(=O)c1ccc(N)cc1` [Procainamide HCl] as the compound, how does the relative cell viability read?
A: Its relative cell viability is 0.947.

Q: How did the relative cell viability turn out when `COc1cc(NC(=O)c2ccccn2)ccc1Cl` was run?
A: Its relative cell viability is 1.05.

Q: How did the relative cell viability turn out when `CN(C)C(=S)NN=C(c1ccccn1)c1ccccn1` was run?
A: The relative cell viability was 0.15.

Q: Which relative cell viability does the source give for `CCOC(=O)[C@H](CCc1ccccc1)N[C@@H](C)C(=O)N1CCC[C@H]1C(=O)O` [Enalapril Maleate] here?
A: Its relative cell viability is 1.15.

Q: For `CC#CC(=O)N1CC[C@@H](n2c(=O)n(-c3ccc(Oc4ccccc4)cc3)c3c(N)ncnc32)C1`, which relative cell viability is on record?
A: The relative cell viability was 1.07.

Q: `COC(=O)CC[C@H](NC(=O)[C@H](CC(=O)OC)NC(=O)OCc1ccccc1)C(=O)N[C@H](C(=O)N[C@@H](CC(=O)OC)C(=O)CF)C(C)C` was tested. Which relative cell viability did it give?
A: Its relative cell viability is 1.09.

Q: Which relative cell viability does the source give for `CCCCC(=O)N(Cc1ccc(-c2ccccc2-c2nnn[nH]2)cc1)[C@H](C(=O)O)C(C)C` [Valsartan] here?
A: Its relative cell viability is 1.2.

Q: For `COc1ccc(-c2nc(N3CCOCC3)c3sc(CN(C)c4ncc(C(=O)NO)cn4)cc3n2)cn1`, which relative cell viability is on record?
A: The relative cell viability was 0.181.

Q: `Cn1cnc2c(F)c(Nc3ccc(Br)cc3Cl)c(C(=O)NOCCO)cc21` [Selumetinib (AZD6244)] was tested. Which relative cell viability did it give?
A: Its relative cell viability is 0.616.

Q: With `Cc1cc(Nc2ncc(Cl)c(Nc3ccccc3S(=O)(=O)C(C)C)n2)c(OC(C)C)cc1C1CCNCC1` as the compound, how does the relative cell viability read?
A: Its relative cell viability is 0.122.

Q: Which relative cell viability does the source give for `COc1cc(N2CCC(N3CCN(C)CC3)CC2)ccc1Nc1ncnc(Nc2ccccc2S(=O)(=O)C(C)C)n1` here?
A: Its relative cell viability is 1.09.

Q: For `NC(=S)N/N=C/c1ncccc1N` [Triapine], which relative cell viability is on record?
A: The relative cell viability was 1.02.

Q: How did the relative cell viability turn out when `CC(=O)Nc1nc2c(Oc3cc(-c4ccc(C(F)(F)F)cc4)ncn3)cccc2s1` was run?
A: The relative cell viability was 1.04.

Q: With `CN[C@H]1CN(c2ccc3c(=O)c(C(=O)O)cn(-c4nccs4)c3n2)C[C@@H]1OC` [Voreloxin (SNS-595)] as the compound, how does the relative cell viability read?
A: The relative cell viability was 0.968.

Q: For `CC/C(=C(\c1ccc(O)cc1)c1ccc(OCCNC)cc1)c1ccccc1` [Endoxifen HCl], which relative cell viability is on record?
A: Its relative cell viability is 1.15.

Q: How did the relative cell viability turn out when `Oc1cc(O)c(Cl)cn1` [Gimeracil] was run?
A: The relative cell viability was 1.

Q: For `CNC(CC(=O)O)C(=O)O` [NMDA (N-Methyl-D-aspartic acid)], which relative cell viability is on record?
A: The relative cell viability was 1.15.

Q: How did the relative cell viability turn out when `CO[C@H]1/C=C/O[C@@]2(C)Oc3c(C)c(O)c4c(O)c(c5c(nc6cc(C)ccn65)c4c3C2=O)NC(=O)/C(C)=C\C=C\[C@H](C)[C@H](O)[C@@H](C)[C@@H](O)[C@@H](C)[C@H](OC(C)=O)[C@@H]1C` [Rifaximin] was run?
A: The relative cell viability was 0.91.

Q: `C=CCc1cc(OC)c(O)c(C(=O)NCCO)c1` [Alibendol] was tested. Which relative cell viability did it give?
A: Its relative cell viability is 0.982.

Q: With `CC1(C)CC[C@]2(C(=O)O)CC[C@]3(C)C(=CC[C@@H]4[C@@]5(C)CC[C@H](O)C(C)(C)[C@@H]5CC[C@]43C)[C@@H]2C1` [Oleanolic Acid] as the compound, how does the relative cell viability read?
A: Its relative cell viability is 1.14.

Q: Which relative cell viability does the source give for `C=C1C(=O)[C@]23[C@H](O)[C@H]1CC[C@H]2[C@@]12CO[C@]3(O)[C@@H](O)[C@@H]1C(C)(C)CC[C@@H]2O` [Oridonin] here?
A: Its relative cell viability is 1.11.

Q: With `Cc1csc(-c2nnc(Nc3ccc(Oc4ncccc4-c4ccnc(N)n4)cc3)c3ccccc23)c1` as the compound, how does the relative cell viability read?
A: The relative cell viability was 1.

Q: How did the relative cell viability turn out when `CCCNC(=O)Nc1ccc(Oc2ncnc3cc(OC)c(OC)cc23)cc1Cl` was run?
A: Its relative cell viability is 1.14.

Q: `CCOc1cc2ncc(C#N)c(Nc3ccc(F)c(Cl)c3)c2cc1NC(=O)/C=C/CN(C)C` [Pelitinib (EKB-569)] was tested. Which relative cell viability did it give?
A: Its relative cell viability is 0.9.

Q: With `CC(=O)C1=C(O)C=C2Oc3c(C(C)=O)c(O)c(C)c(O)c3C2(C)C1=O` (single isomer, unassigned; (+)) [(+)-Usniacin] as the compound, how does the relative cell viability read?
A: Its relative cell viability is 1.11.

Q: For `C[C@H]1Oc2cc(cnc2N)-c2c(nn(C)c2C#N)CN(C)C(=O)c2ccc(F)cc21`, which relative cell viability is on record?
A: The relative cell viability was 1.14.

Q: Which relative cell viability does the source give for `C[C@@H](O)[C@H]1C(=O)N2C(C(=O)O)=C(S[C@@H]3CN[C@H](C(=O)N(C)C)C3)[C@H](C)[C@H]12` [Meropenem] here?
A: Its relative cell viability is 1.17.

Q: How did the relative cell viability turn out when `CCc1c2c(nc3ccc(O)cc13)-c1cc3c(c(=O)n1C2)COC(=O)[C@]3(O)CC` was run?
A: The relative cell viability was 0.176.

Q: How did the relative cell viability turn out when `CC[C@@]1(O)C(=O)OCc2c1cc1n(c2=O)Cc2cc3cc(O)ccc3nc2-1` [(S)-10-Hydroxycamptothecin] was run?
A: The relative cell viability was 0.137.

Q: For `CC[C@@]1(O)C(=O)OCc2c1cc1n(c2=O)Cc2cc3c(CN(C)C)c(O)ccc3nc2-1` [Topotecan HCl], which relative cell viability is on record?
A: Its relative cell viability is 0.556.

Q: For `CC(C)(C(=O)NCC(F)(F)C(F)(F)F)C(=O)N[C@@H]1C(=O)Nc2ccccc2-c2ccccc21`, which relative cell viability is on record?
A: Its relative cell viability is 1.04.

Q: How did the relative cell viability turn out when `C[C@]12C=CC(=O)N[C@@H]1CC[C@@H]1[C@@H]2CC[C@]2(C)[C@@H](C(=O)Nc3cc(C(F)(F)F)ccc3C(F)(F)F)CC[C@@H]12` [Dutasteride] was run?
A: Its relative cell viability is 1.12.

Q: For `O=C(COc1ccc(C(=O)c2ccccc2)cc1)NC1CCN(Cc2ccccc2)CC1` [AdipoRon], which relative cell viability is on record?
A: The relative cell viability was 1.06.

Q: How did the relative cell viability turn out when `Cc1[nH]nc2ccc(-c3cncc(OC[C@@H](N)Cc4ccccc4)c3)cc12` was run?
A: The relative cell viability was 0.11.

Q: How did the relative cell viability turn out when `O=C(O)Cc1cc(I)c(Oc2ccc(O)c(I)c2)c(I)c1` [Tiratricol] was run?
A: Its relative cell viability is 0.888.

Q: For `CSc1nc2cc(Cl)c(Oc3cccc(Cl)c3Cl)cc2[nH]1` [Triclabendazole], which relative cell viability is on record?
A: The relative cell viability was 1.14.

Q: How did the relative cell viability turn out when `O=C(/C=C\n1cnc(-c2cc(C(F)(F)F)cc(C(F)(F)F)c2)n1)N1CC(F)(F)C1` was run?
A: The relative cell viability was 0.32.

Q: How did the relative cell viability turn out when `CC12CC3CC(C)(C1)CC(N)(C3)C2` [Memantine HCl] was run?
A: The relative cell viability was 1.1.

Q: For `O=C(/C=C/c1cccc(S(=O)(=O)Nc2ccccc2)c1)NO` [Belinostat (PXD101)], which relative cell viability is on record?
A: The relative cell viability was 0.149.

Q: With `Cn1cc(/C=C/C(=O)c2cccc(F)c2)cc1/C=C/C(=O)NO` as the compound, how does the relative cell viability read?
A: Its relative cell viability is 1.19.

Q: `O=C(C=Cc1ccccc1)NC(NC(=S)Nc1ccc(Cl)cc1)C(Cl)(Cl)Cl` (stereo not drawn) was tested. Which relative cell viability did it give?
A: The relative cell viability was 1.14.

Q: With `COC(=O)N[C@H](C(=O)N[C@@H](Cc1ccccc1)[C@@H](O)CN(Cc1ccc(-c2ccccn2)cc1)NC(=O)[C@@H](NC(=O)OC)C(C)(C)C)C(C)(C)C` [Atazanavir Sulfate] as the compound, how does the relative cell viability read?
A: Its relative cell viability is 0.969.
